Hit rate of the full screen: of about 48,000 compounds, about 13,000 (27%) showed an effect of 50% or more. The list shows a part of the results.
These compounds were tested on Wolbachia pipientis (assay: Anti-Wolbachia Cell-Based Screen). Details: 5 µM.
Assay type: functional
Parameters: scale not given: in the data most compounds retested in dose-response had high values
CN(CC(=O)NCC(F)(F)F)Cc1cccc2c1OCCO2 was tested, and the “Percent Effect” value was -18.06%.
For c1ccc2c(CC3CN(Cc4nccs4)CCO3)cccc2c1 (configuration not stated), the “Percent Effect” value was -0.1296%.
For CCNc1cc2c(nn1)CCN(C(=O)Cc1c(C)nn(C)c1C)C2, the “Percent Effect” value was 126.1%.
With CCOCC1CN(C(=O)Cc2ccsc2)Cc2ccnn2C1.O=C(O)C(F)(F)F (configuration not stated) the “Percent Effect” value was 4.742%.
CC(=O)c1c(F)cccc1N1CCC(CS(N)(=O)=O)CC1 was tested, and the “Percent Effect” value was -2.597%.
For Cc1nc(C)n(C2CCCN(C(=O)c3csc(C(C)C)n3)C2)n1 (configuration not stated), the “Percent Effect” value was -3.924%.
With CC(C)CNC[C@H]1O[C@H](Cc2cc(-c3ccccn3)on2)CC[C@@H]1O the “Percent Effect” value was -6.166%.
With CC(C)C(C)NC(=O)CCN1C(=O)CCc2cc(F)ccc21 (configuration not stated) the “Percent Effect” value was -7.908%.
For COCCN(C)C[C@@H]1CN(C(=O)c2ccc3c(c2)OCO3)C[C@@H]1CO, the “Percent Effect” value was 100.3%.
For Cc1ccc(NS(=O)(=O)c2cc3c(c(C(=O)O)c2)OCCO3)c(F)c1, the “Percent Effect” value was -7.996%.
For Cc1ccc(C(=O)N2CCC3(CC2)COC(COc2ccccn2)C3)o1.O=C(O)C(F)(F)F (configuration not stated), the “Percent Effect” value was 2.842%.
For Cc1cnn(CC2CCN(CC(O)CN3CCC(C)CC3)CC2)c1 (configuration not stated), the “Percent Effect” value was 0.7757%.
With CC(C)N1CCc2ncn(C)c2C1C(=O)NCCN1CCCC1 (configuration not stated) the “Percent Effect” value was -5.495%.
In the case of O=C(NC1CCOCC1)C1CC(=O)N(Cc2ccccn2)C1 (configuration not stated), the “Percent Effect” value is reported as -4.932%.
For CCn1c(C(=O)N2CCN(C(=O)COC)CC2)cc2ccccc21, the “Percent Effect” value was -7.431%.
In the case of Nc1cc(C(=O)N2CCOC(Cc3cccc(C(F)(F)F)c3)C2)ccn1 (configuration not stated), the “Percent Effect” value is reported as -0.1683%.
In the case of CS(=O)(=O)NC1CCN(C(=O)NCc2cc[nH]n2)CC1, the “Percent Effect” value is reported as 108.2%.
COc1ccc(C(C)N(C)Cc2c(C(C)C)[nH]c3ncccc23)cc1 (configuration not stated) was tested, and the “Percent Effect” value was 47.71%.
CCCc1n[nH]c(C2CN(Cc3nnc(C4CC4)o3)CCO2)n1 (configuration not stated) was tested, and the “Percent Effect” value was -2.84%.
In the case of CC(=O)N1Cc2ccccc2CC1C(=O)Nc1ccc(C)cn1 (configuration not stated), the “Percent Effect” value is reported as -8.335%.
Cn1nc(-c2ccccc2NC(=O)c2cncc(Br)c2)ccc1=O was tested, and the “Percent Effect” value was -4.851%.
In the case of Cc1cc(N2CCc3c(ncn3C)C2)nc(N)n1, the “Percent Effect” value is reported as -0.5866%.
CCN(C)CC(=O)N1CCCC(c2nnc(CN3CCOCC3)n2C)C1 (configuration not stated) was tested, and the “Percent Effect” value was 14.42%.
In the case of CCCc1cc(C(=O)N(Cc2cccnc2)C2CCCCC2)[nH]n1, the “Percent Effect” value is reported as 21.65%.
O=C(CN1CCNC1=O)N1CCc2nnc(-c3ccccc3)n2CC1 was tested, and the “Percent Effect” value was -8.724%.
For CCCc1nnc(N2CCC(C3CCN(C)CC3)CC2)o1, the “Percent Effect” value was -0.3277%.
Cc1cnc2n(c1=O)C(CC(=O)NCc1ccco1)CS2 (configuration not stated) was tested, and the “Percent Effect” value was 71.35%.
In the case of CC(C)(C)CC(=O)N1CC[C@H]2NC(=O)N(Cc3ccccc3)C(=O)[C@H]21, the “Percent Effect” value is reported as -1.242%.
c1cncc(O[C@H]2COCCN(C3CCC3)C2)c1 was tested, and the “Percent Effect” value was -11.18%.
Cc1cc(C)c(CNC(=O)NCC2CCCN2C)c(=O)[nH]1 (configuration not stated) was tested, and the “Percent Effect” value was -15.32%.
For O=C(c1cccs1)N1CC[C@H]2C[C@@H](c3nnc(C4CC4)o3)O[C@@H]2C1, the “Percent Effect” value was 88.85%.
With O=C1OCCN1CCS(=O)(=O)c1cccc(Br)c1 the “Percent Effect” value was -18.91%.
For CCC(C)NC(=O)c1nn(C)c(NC(=O)c2ccccc2OC)c1F (configuration not stated), the “Percent Effect” value was 131.5%.
CCCOC1CCCN(C(=O)c2ccc(S(N)(=O)=O)cc2)C1 (configuration not stated) was tested, and the “Percent Effect” value was 2.275%.
With CCN(Cc1ccc(-c2ccccn2)cc1)C1CCS(=O)(=O)C1 (configuration not stated) the “Percent Effect” value was -8.377%.
Cc1ccc(C(=O)NCc2ccc(N(C)C)cc2)cn1 was tested, and the “Percent Effect” value was -15.59%.
In the case of CC(C)c1nc(CN(C)C2CCN(Cc3nc(C4CC4)no3)C2)no1 (configuration not stated), the “Percent Effect” value is reported as -21.22%.
With Cn1cc(CNC2CC3(CCN(S(C)(=O)=O)CC3)c3ccccc32)cn1.O=C(O)C(F)(F)F (configuration not stated) the “Percent Effect” value was 94.6%.
For CCn1cnnc1CNC(=O)NC(c1ccccc1)C1CCCC1 (configuration not stated), the “Percent Effect” value was 9.923%.
CC(NC(=O)Cn1cc(-c2ccccc2)cn1)C1CC1 (configuration not stated) was tested, and the “Percent Effect” value was 82.35%.
For Cc1ccc2c(n1)N(CC1CC1)CCN(Cc1cnn(C)c1)C2, the “Percent Effect” value was 122.1%.
For Cn1cnc2cc(C(=O)N3CCC(c4ccccc4C(=O)O)C3)cnc21 (configuration not stated), the “Percent Effect” value was 0.5169%.
In the case of OC1(CN2CCOC(CNc3cccnn3)C2)CCCCC1 (configuration not stated), the “Percent Effect” value is reported as 90.58%.
With CC(=O)N1CCO[C@H]2[C@H](OCCCn3cccn3)CC[C@@H]21.O=C(O)C(F)(F)F the “Percent Effect” value was 121.4%.
With COc1ccc2c(c1)OCC(CNC(=O)c1ccncc1)C2 (configuration not stated) the “Percent Effect” value was 2.151%.
For CCc1cnc(NCC2OCCc3ccccc32)nc1 (configuration not stated), the “Percent Effect” value was 32.64%.
For Cc1cncc(C(=O)N2Cc3ccccc3C3(CCN(C)CC3)C2)c1, the “Percent Effect” value was -5.03%.
For COCCN1CCO[C@@H]2CN(C(=O)Cc3cccc(F)c3)CC[C@@H]2C1.O=C(O)C(F)(F)F, the “Percent Effect” value was 6.529%.
In the case of CC1(C)OCC2(CO1)CN(C(=O)c1ccccc1Br)C2, the “Percent Effect” value is reported as -7.61%.
For Cc1nc(N2CCCC2)nc2c1CN(C(=O)c1ccco1)CC2, the “Percent Effect” value was 4.912%.
For CCC(Nc1nnnn1-c1ccccc1)C(=O)Nc1ccccc1C (configuration not stated), the “Percent Effect” value was -5.481%.
In the case of CC(C(=O)NCc1ccc2c(c1)OCCO2)n1cncn1 (configuration not stated), the “Percent Effect” value is reported as 116.3%.
With O[C@H]1[C@H](n2cc(-c3ccccc3)nn2)c2ccccc2C12CCNCC2 the “Percent Effect” value was -3.237%.
For O=C(Nc1ccccc1OC1CCOC1)c1[nH]nc2c1CCCC2 (configuration not stated), the “Percent Effect” value was 13.6%.
CS(=O)(=O)N1CCc2nc(NC(=O)Nc3c(F)cccc3F)sc2C1 was tested, and the “Percent Effect” value was -13.59%.
In the case of Fc1ccc(CN2CCCC2Cn2cncn2)c2ncccc12 (configuration not stated), the “Percent Effect” value is reported as 11.89%.
For COCCCN(Cc1cnc(N2CCCC2)nc1)C1CCN(C)CC1, the “Percent Effect” value was 104.1%.
CC(C)Cc1cc(C(=O)NCC2CCCN(c3ccccn3)C2)on1 (configuration not stated) was tested, and the “Percent Effect” value was 8.718%.
Cc1cc(C2CCCN2Cc2nc(-c3ccco3)no2)on1 (configuration not stated) was tested, and the “Percent Effect” value was 9.843%.
CCOc1c(Cl)cc(/C=C/c2ncc(C(=O)O)s2)cc1OC was tested, and the “Percent Effect” value was 82.8%.
For CNc1cc(C2CCCN2C(=O)CCc2ccccc2F)ccn1 (configuration not stated), the “Percent Effect” value was 87.66%.
In the case of CC(C)C(=O)N1CCCC([C@@H]2C[C@H](C(F)F)n3ncnc3N2)C1 (some centres not stated), the “Percent Effect” value is reported as 140.3%.

From ChEMBL document CHEMBL3988442, “University of Dundee, Small-Polar-MMV Screening Library” (2021)
